# Assay results from PubChem BioAssay AID651638 (Johns Hopkins Ion Channel Center, 2012).
# Hit rate of the full screen: of about 2,400 compounds, about 2,400 (100%) were called active.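 Rule for the calls: active = ratio percent of control, averaged over triplicates, above buffer control mean plus 5 SD (cut at about 64% in these data); inactive = the rest.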 The set was probably picked from earlier hits. The list is a sample of the results.
# Target: Potassium channel subfamily K member 3 (Homo sapiens) (UniProt O14649)
# Sequence (O14649 whole entry, looked up): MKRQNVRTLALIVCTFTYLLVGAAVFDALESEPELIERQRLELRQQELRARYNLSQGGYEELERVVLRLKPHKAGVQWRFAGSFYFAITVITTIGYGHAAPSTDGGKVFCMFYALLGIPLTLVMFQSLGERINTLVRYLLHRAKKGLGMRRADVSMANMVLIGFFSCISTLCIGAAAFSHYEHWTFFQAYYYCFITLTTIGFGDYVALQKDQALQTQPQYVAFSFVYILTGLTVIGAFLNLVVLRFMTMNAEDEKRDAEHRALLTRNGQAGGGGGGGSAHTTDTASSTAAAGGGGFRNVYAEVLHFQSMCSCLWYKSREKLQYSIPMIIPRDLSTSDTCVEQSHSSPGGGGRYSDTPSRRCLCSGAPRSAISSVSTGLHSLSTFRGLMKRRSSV
# Assay: TASK1 potassium channel blockade, triplicate retest – CHO cells, FluxOR thallium flux, confirmation (AID 651638);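 note: ratio is the fluorescence rise from min to max over baseline after thallium stimulus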
# Conditions: CHO-KCNK3 thallium flux, FluxOR fluorescence; at 10 µM; hits give high values; 0% buffer, 100% carvedilol maximal block
row,Structure (SMILES),ratio percent of control
1,COc1ccccc1C(c1nnnn1C(C)(C)C)N1CCN(Cc2ccccc2)CC1 (stereo not drawn),109% (active)
2,Cc1nc(N2CCOCC2)c2c(C)c(C(=O)Nc3ccc(C(F)(F)F)cc3)sc2n1,136% (active)
3,CCCc1cc(C(=O)N2CCCC(CO)(CCCc3ccccc3)C2)n(C)n1 (stereo not drawn),103% (active)
4,CC(C(=O)NCC1CCCCC1)N(C)Cc1cccc(Cl)c1 (stereo not drawn),114% (active)
5,COc1ccc(S(=O)(=O)NCCCCOc2ccc(Cl)cc2)cc1,123% (active)
6,CC(=O)N1CCCc2cc(S(=O)(=O)N3CCCC(C(=O)N4CCN(c5cccc(Cl)c5)CC4)C3)ccc21 (stereo not drawn),119% (active)
7,CCCCCCCCCCCCN1C(=O)CSC1c1cccnc1 (stereo not drawn),125% (active)
8,O=C(N/N=C/c1cccc(OCc2ccccc2)c1)c1ccc(Br)o1,116% (active)
9,CN1CCc2ccccc2C1Cc1ccccc1NC(=O)c1sc2ccccc2c1Cl (stereo not drawn),114% (active)
10,O=C(Cn1cc(C(=O)c2cccs2)c2ccccc21)NCc1cccs1,116% (active)
11,O=C(Oc1ccc(Br)cc1C(=S)N1CCOCC1)c1cccc([N+](=O)[O-])c1,103% (active)
12,COc1ccc(CC(=O)Nc2nc(-c3ccc(F)c(F)c3)cs2)cc1OC,134% (active)
13,CCC(C)(C)n1nnnc1C(c1cccs1)N1CCN(c2nc3ccccc3s2)CC1 (stereo not drawn),112% (active)
14,COc1ccc(CN(C)C(=O)c2cc(-c3ccc(C)cc3C)nc3ccccc23)c(OC)c1OC,129% (active)
15,CCCCC(=O)Nc1ccccc1N1CCN(c2ccc(F)cc2)CC1,102% (active)
16,Cc1ccc(S(=O)(=O)NCc2cn3ccsc3n2)c(C)c1,64% (active)
17,O=C(Nc1ccccc1)O/N=C1\CCCCC1c1ccc([N+](=O)[O-])cc1[N+](=O)[O-] (stereo not drawn),118% (active)
18,O=C1c2ccccc2C2=Nc3ccccc3SC(c3ccccc3F)C12 (stereo not drawn),128% (active)
19,Cc1cc(NC(=O)Nc2ccc(Cl)cc2)n(-c2ccccc2)n1,100% (active)
20,CSc1nnc2c(n1)OC(c1ccsc1)N(C(C)=O)c1ccccc1-2 (stereo not drawn),106% (active)

row,Structure (SMILES),ratio percent of control
1,Cc1cccc2cc(CN(Cc3nnnn3Cc3ccccc3)C3CCCC3)c(=O)[nH]c12,115% (active)
2,CN(CCC(=O)Nc1cc(S(=O)(=O)N(C)C)ccc1Cl)CC(=O)Nc1ccc(F)cc1,118% (active)
3,COC(=O)c1cc(NC2c3ccccc3C(=O)N2c2ccc(Cl)cn2)cc(C(=O)OC)c1 (stereo not drawn),115% (active)
4,O=C(NCCc1c[nH]c2ccccc12)c1cccc(Br)c1,118% (active)
5,Cc1ccc(NC(=O)COC(=O)CNC(=O)c2ccc(Cl)cc2Cl)cc1S(=O)(=O)N1CCOCC1,89% (active)
6,Cc1cccc2c1-c1sc(C(=O)NCCCN3CCc4ccccc4C3)cc1CO2,90.3% (active)
7,CSCc1cc(N(C)C)nc(SCc2ccc(Cl)cc2Cl)n1,115% (active)
8,Cc1c(C(=O)N2CCCc3ccccc32)sc2nc(-c3ccccc3)cn12,102% (active)
9,C=CCSc1nnc(N2C(=O)C(O)=C(C(=O)c3ccco3)C2c2ccc(F)cc2)s1 (stereo not drawn),92% (active)
10,Cc1cccc(N(Cc2ccccc2)C(=O)c2ccccc2F)c1,88.3% (active)
11,COc1ccc(-c2nc(CCNC(=O)c3ccc(Br)o3)cs2)cc1,84.7% (active)
12,O=C(CSc1nc(Nc2ccccc2)nc(N2CCOCC2)n1)Nc1cc(Cl)ccc1O,127% (active)
13,O=C(Nc1ccccc1N1CCCC1)c1ccc2ccccc2c1,134% (active)
14,COCCNc1cc(-c2ccccc2)nc2cc(-c3cccc(F)c3)nn12,130% (active)
15,CC(C)c1cc(C(=O)N/N=C/c2ccoc2)c(O)c(C(C)C)c1,123% (active)
16,COc1ccc([N+](=O)[O-])cc1-c1nc2ccccc2nc1-c1ccccc1,127% (active)
17,O=C(Nc1cccc(Cl)c1)Nc1ccccc1NS(=O)(=O)c1cccs1,138% (active)
18,CC(=O)Nc1cccc(OCC(=O)/C=C2\N(C)c3ccccc3C2(C)C)c1,124% (active)
19,Cc1cc(C)c(C#N)c(SCc2ccc3c(c2)OCO3)n1,137% (active)
20,Cc1cc(C)c(S(=O)(=O)c2ccccc2)c(OC(=O)c2c(F)cccc2Cl)n1,78% (active)

row,Structure (SMILES),ratio percent of control
1,CCc1cc(C(c2ccccc2OC)N2CCOCC2)c(NC(=O)c2ccccc2)s1 (stereo not drawn),102% (active)
2,CCc1ccc2nc3sc(C(=O)Nc4nnc(CC)s4)c(N)c3cc2c1,116% (active)
3,COc1cc(/C=C(\C#N)c2nc3ccccc3[nH]2)ccc1O,125% (active)
4,CCCOc1ccc2c3c(c(=O)oc2c1OCCC)CCC3,111% (active)
5,CC(C)CCNC(=O)C(C)N(C(=O)Cn1nnc(-c2ccc(F)cc2)n1)C1CCCC1 (stereo not drawn),74% (active)
6,O=C(N/N=C/c1sc(N2CCCCC2)nc1-c1cccs1)c1cccnc1,123% (active)
7,COc1cccc(COc2ccc(N(C)S(=O)(=O)c3ccccc3)cc2)c1,132% (active)
8,FC(F)(F)c1cccc(NC(=S)Nc2cccc(Cl)c2)c1,127% (active)
9,CC(Sc1nc2ccccc2c(=O)n1Cc1ccco1)C(=O)c1ccccc1 (stereo not drawn),97% (active)
10,CCCC(=O)Nc1ccc(Cl)c(NC(=O)c2ccc(Br)o2)c1,92.7% (active)
11,c1ccc2c(NC3C4CC5CC(C4)CC3C5)nc(N3CCOCC3)nc2c1 (stereo not drawn),122% (active)
12,FC(F)(F)c1cccc(-c2cc3ccccc3nc2N2CCCC2)c1,101% (active)
13,Cc1cc(OCCCCOc2ccc(C#N)cc2)ccc1[N+](=O)[O-],119% (active)
14,Cc1nonc1C1CCCN1C(=O)c1cc(COc2cccc(C(F)(F)F)c2)on1 (stereo not drawn),87.3% (active)
15,Cc1nc2ccccc2cc1OCc1ccc(F)cc1,134% (active)
16,c1ccc(C(c2ccccc2)N2CCN(Cc3nnnn3C3CCCCC3)CC2)cc1,118% (active)
17,Cc1cccc(NC(=O)c2sc3nc4c(c(-c5ccco5)c3c2N)CCC4)c1,115% (active)
18,[O-][n+]1ccc(OCc2ccccc2)cc1,73% (active)
